Assay results from PubChem BioAssay (NCATS).
Inconclusive results are not listed. Where a call stands in place of a potency, no number is given. Calls of active or inactive are those of the source. Unless noted, the call rests on the fitted dose curve; in most records, active means well fitted inhibition curve with a large enough effect; inconclusive means small, poorly fitted or top-dose-only effect; inactive means flat fitted curve, though single readings scatter.

Assays:
[1] = qHTS profiling for inhibitors of Plasmodium falciparum proliferation (AID 504749); further: potency means the concentration at half of the fitted maximal effect; on all read-outs here: nearly all actives have a fitted effect of over 60% in size; conditions: P. falciparum in erythrocytes, SYBR Green DNA, 72 h; for activity, negative = inhibition: at 28.7 µM (top of the series)
Outline: (§1)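 Parasite proliferation within erythrocytes, 72 h exposure. Endpoint: SYBR Green I fluorescence after overnight lysis at room temperature. Controls: 0.29 uM artemisinin, DMSO.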

3D7 = experiment: as above; conditions: P. falciparum in erythrocytes, SYBR Green DNA, 72 h; series mostly up to 28.7 µM
Outline: as §1

7G8 = experiment: as above; conditions: P. falciparum in erythrocytes, SYBR Green DNA, 72 h; series mostly up to 28.7 µM
Outline: as §1

AA1029 = experiment: as above; conditions: P. falciparum in erythrocytes, SYBR Green DNA, 72 h; series mostly up to 28.7 µM
Outline: as §1

AS120 = experiment: as above; conditions: P. falciparum in erythrocytes, SYBR Green DNA, 72 h; series mostly up to 28.7 µM
Outline: as §1

ATS189 = experiment: as above; conditions: P. falciparum in erythrocytes, SYBR Green DNA, 72 h; series mostly up to 28.7 µM
Outline: as §1

ATS95 = experiment: as above; conditions: P. falciparum in erythrocytes, SYBR Green DNA, 72 h; series mostly up to 28.7 µM
Outline: as §1

C2A = experiment: as above; conditions: P. falciparum in erythrocytes, SYBR Green DNA, 72 h; series mostly up to 28.7 µM
Outline: as §1

[2] = qHTS drug screen for cell cycle checkpoint inhibitors in PARPi-resistant BRCA-mutant ovarian cancer cell lines. (AID 1963452; calls by dose curve); conditions: PEO1/OlaR viability, CellTiter-Glo luminescence, 96 h, stronger effect = lower value
Outline: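 PEO1, PEO4 and PEO1/OlaR ovarian cancer cells, 600 per well, exposed 96 h at 37C to a dilution series. Viability read by CellTiter-Glo luminescence, normalized to DMSO and empty wells; activity summarized as Z-AUC.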

SMILES | activity, negative = inhibition ([1]; parasite line A) | activity, negative = inhibition ([1]; parasite line B) | Potency (3D7) | Potency (7G8) | Potency (AA1029) | Potency (AS120) | Potency (ATS189) | Potency (ATS95) | Potency (C2A) | Z-AUC [2] | Z-AUC ([2]; measured here: PEO1 parental Z-AUC) | Z-AUC ([2]; measured here: PEO4 Z-AUC) | Potency ([1]; parasite line A) | Potency ([1]; parasite line B)
CC(=O)[C@H]1CC[C@H]2[C@@H]3CC[C@H]4C[C@H](O)CC[C@]4(C)[C@H]3C(=O)C[C@]12C | 10.2% (inactive) | 12.3% (inactive) | inactive | inactive | inactive | inactive | inactive | inactive | inactive | – | – | – | – | –
CCCC(C)(COC(N)=O)COC(=O)NC(C)C (configuration not stated) | 8.09% (inactive) | 15.9% (inactive) | inactive | inactive | inactive | inactive | inactive | inactive | inactive | – | – | – | – | –
CC(=O)[C@H]1CC[C@H]2[C@@H]3CC[C@H]4C[C@](C)(O)CC[C@]4(C)[C@H]3CC[C@]12C | 3.34% (inactive) | 12.8% (inactive) | inactive | inactive | inactive | inactive | inactive | inactive | inactive | – | – | – | – | –
O=C1NCN(c2ccccc2)C12CCN(CC1COc3ccccc3O1)CC2 (configuration not stated) | -17.5% (inactive) | 5.67% (inactive) | inactive | 12.6 µM (active) | inactive | inactive | inactive | inactive | inactive | – | – | – | – | –
Oc1cccc2cccnc12 | 4.36% (inactive) | -11.6% (inactive) | inactive | inactive | inactive | inactive | inactive | inactive | inactive | – | – | – | – | –
OCCOc1ccccc1 | 10.1% (inactive) | 6.31% (inactive) | inactive | inactive | inactive | inactive | inactive | inactive | inactive | – | – | – | – | –
CCC(C(N)=O)N1CCCC1=O (configuration not stated) | 2.96% (inactive) | 6.9% (inactive) | inactive | inactive | inactive | inactive | inactive | inactive | inactive | – | – | – | – | –
Cc1cc(SCc2sc(-c3ccc(C(F)(F)F)c(F)c3)nc2C)ccc1OCC(=O)O | – | – | – | – | – | – | – | – | – | -0.925 (inactive) | -0.906 | -0.303 | – | –
Oc1ccccc1-c1ccccc1 | -2.25% (inactive) | -2.09% (inactive) | inactive | inactive | inactive | inactive | inactive | inactive | inactive | – | – | – | – | –
O=[N+]([O-])c1cc([As](=O)(O)O)ccc1O | – | – | 3.98 µM (active) | 3.98 µM (active) | 3.16 µM (active) | 3.16 µM (active) | – | – | – | – | – | – | 3.98 µM (active) | 3.16 µM (active)
CC[N+](CC)(CC)CC | 15.6% (inactive) | 17.3% (inactive) | inactive | inactive | inactive | inactive | inactive | inactive | inactive | – | – | – | – | –
CCCC1CCCCN1 (configuration not stated) | 5.52% (inactive) | 3.92% (inactive) | inactive | inactive | inactive | inactive | inactive | inactive | inactive | – | – | – | – | –
NCC(O)c1ccc(O)cc1 (configuration not stated) | 10.2% (inactive) | 3.73% (inactive) | inactive | inactive | inactive | inactive | inactive | inactive | inactive | – | – | – | – | –
CC[N+]1(C)CCCC(OC(=O)C(O)(c2ccccc2)c2ccccc2)C1 (configuration not stated) | -4.88% (inactive) | 2.86% (inactive) | inactive | inactive | inactive | inactive | inactive | inactive | inactive | – | – | – | – | –
CCN(C(C)=O)c1cccc(-c2ccnc3c(C#N)cnn23)c1 | 6.76% (inactive) | 2.02% (inactive) | inactive | inactive | inactive | inactive | inactive | inactive | inactive | – | – | – | – | –
CC(C)(C)NCC(O)c1cc(Cl)c(N)c(Cl)c1 (configuration not stated) | -4.99% (inactive) | – | inactive | 7.94 µM (active) | – | – | – | – | inactive | – | – | – | – | –
CN1C[C@H](CNC(=O)OCc2ccccc2)C[C@@H]2c3cccc4c3c(cn4C)C[C@H]21 | – | – | – | 5.01 µM (active) | 6.31 µM (active) | 10 µM (active) | 10 µM (active) | 11.2 µM (active) | 8.91 µM (active) | – | – | – | 7.08 µM (active) | –
Cc1ncc(CNC(=O)N(CCCl)N=O)c(N)n1 | 6.89% (inactive) | 3.28% (inactive) | inactive | inactive | inactive | inactive | inactive | inactive | inactive | – | – | – | – | –
CC[C@@H](CO)NC(=O)[C@@H]1C=C2c3cccc4[nH]cc(c34)C[C@H]2N(C)C1 | 17.2% (inactive) | 1.58% (inactive) | inactive | – | inactive | inactive | inactive | inactive | inactive | – | – | – | – | –
NCCc1cc(O)c(O)cc1O | 7.16% (inactive) | 11.4% (inactive) | inactive | inactive | inactive | inactive | inactive | inactive | inactive | – | – | – | – | –
Clc1cccc(N2CCNCC2)c1 | 9.32% (inactive) | 8.49% (inactive) | inactive | – | inactive | inactive | inactive | inactive | inactive | – | – | – | – | –
c1ccc(C2CC2)c(OCC2=NCCN2)c1 | 6.76% (inactive) | 4.47% (inactive) | inactive | – | inactive | inactive | inactive | inactive | inactive | – | – | – | – | –

SMILES | activity, negative = inhibition ([1]; parasite line A) | activity, negative = inhibition ([1]; parasite line B) | Potency (3D7) | Potency (7G8) | Potency (AA1029) | Potency (AS120) | Potency (ATS189) | Potency (ATS95) | Potency (C2A) | Z-AUC [2] | Z-AUC ([2]; measured here: PEO1 parental Z-AUC) | Z-AUC ([2]; measured here: PEO4 Z-AUC) | Potency ([1]; parasite line A) | Potency ([1]; parasite line B)
O=c1[nH]c2ccccc2n1C1CCN(CCCC(c2ccc(F)cc2)c2ccc(F)cc2)CC1 | – | -29.2% (inactive) | 15.8 µM (active) | – | inactive | – | inactive | inactive | inactive | – | – | – | – | –
Cc1ccc(-c2nc3ccc(C)cn3c2CC(=O)N(C)C)cc1 | -4.35% (inactive) | -1.84% (inactive) | inactive | inactive | inactive | inactive | inactive | inactive | inactive | – | – | – | – | –
Nc1ccncc1 | 15.2% (inactive) | 1.68% (inactive) | inactive | inactive | inactive | inactive | inactive | inactive | inactive | – | – | – | – | –
Cc1ccc(S(=O)(=O)N[C@@H](CCCCN)C(=O)CCl)cc1 | – | – | – | 8.91 µM (active) | 10 µM (active) | 11.2 µM (active) | – | – | 11.2 µM (active) | – | – | – | 7.08 µM (active) | –
CCN(CC)CCOC(=O)C(O)(c1ccccc1)c1ccccc1 | 9.85% (inactive) | -20.6% (inactive) | inactive | inactive | inactive | inactive | inactive | inactive | inactive | – | – | – | – | –
CC(C)(N)Cc1ccc(Cl)cc1 | -1.24% (inactive) | 1.12% (inactive) | inactive | – | – | inactive | – | – | inactive | – | – | – | – | –
C[C@]12C/C(=C/O)C(=O)C[C@@H]1CC[C@@H]1[C@@H]2CC[C@@]2(C)[C@H]1CC[C@]2(C)O | -16.2% (inactive) | – | inactive | – | inactive | inactive | inactive | inactive | inactive | – | – | – | – | –
CCN(CC)CCN1C(=O)CN=C(c2ccccc2F)c2cc(Cl)ccc21 | -1.62% (inactive) | -4.36% (inactive) | inactive | – | – | inactive | – | – | inactive | – | – | – | – | –
C#CCOC(C(=O)OCCN(C)C)(c1ccccc1)c1ccccc1 | -0.224% (inactive) | 7.7% (inactive) | inactive | 10 µM (active) | – | inactive | inactive | inactive | inactive | – | – | – | – | –
Cc1cccc(C)c1NC1=NCCCS1 | -16.9% (inactive) | -6.65% (inactive) | inactive | 11.2 µM (active) | – | – | – | – | inactive | – | – | – | – | –
O=C(O)c1ccc2[nH]cc(CCCCN3CC=C(c4ccccc4)CC3)c2c1 | 5.66% (inactive) | 0.723% (inactive) | inactive | inactive | inactive | inactive | inactive | inactive | inactive | – | – | – | – | –
Clc1ccc(COC(Cn2ccnc2)c2ccc(Cl)cc2Cl)cc1 (configuration not stated) | – | – | 3.16 µM (active) | 0.398 µM (active) | 4.47 µM (active) | 1 µM (active) | 3.16 µM (active) | 3.98 µM (active) | 11.2 µM (active) | – | – | – | 3.55 µM (active) | 2.51 µM (active)
c1ccc2c(c1)OCC(C1=NCCN1)O2 (configuration not stated) | -17.7% (inactive) | -17.9% (inactive) | – | – | inactive | inactive | inactive | inactive | inactive | – | – | – | – | –
CN1C(=S)CN=C(c2ccccc2)c2cc(Cl)ccc21 | -4.94% (inactive) | 2.35% (inactive) | inactive | inactive | inactive | inactive | inactive | inactive | inactive | – | – | – | – | –
Oc1ccc(Cl)cc1Cc1ccccc1 | -17.6% (inactive) | – | – | 2 µM (active) | – | 8.91 µM (active) | – | – | inactive | – | – | – | – | –
CC(C)NCC(O)c1ccccc1Cl (configuration not stated) | – | – | – | 4.47 µM (active) | 4.47 µM (active) | 12.6 µM (active) | – | 11.2 µM (active) | – | – | – | – | – | 11.2 µM (active)
CCC1(C2=NCCN2)Cc2ccccc2O1 (configuration not stated) | 5.76% (inactive) | 6.35% (inactive) | inactive | – | 11.2 µM (active) | – | 7.94 µM (active) | 8.91 µM (active) | – | – | – | – | – | –
CC1NCCOC1c1ccccc1 (configuration not stated) | 8.85% (inactive) | 5.03% (inactive) | inactive | inactive | inactive | inactive | inactive | inactive | inactive | – | – | – | – | –
NCC(CC(=O)O)c1ccc(Cl)cc1 (configuration not stated) | 6.71% (inactive) | 18.2% (inactive) | inactive | inactive | inactive | inactive | inactive | inactive | inactive | – | – | – | – | –
c1ccc2c(c1)Nc1ccccc1S2 | – | – | 4.47 µM (active) | – | – | inactive | – | – | – | – | – | – | – | –
FC(F)(F)c1cccc(C2=CCN(CCc3ccc4ccccc4c3)CC2)c1 | -13.7% (inactive) | -28.6% (inactive) | inactive | inactive | inactive | inactive | inactive | inactive | inactive | – | – | – | – | –
CC(C)(C)CC(C)(C)c1ccc(O)cc1 | -18.1% (inactive) | – | inactive | 12.6 µM (active) | inactive | – | inactive | inactive | inactive | – | – | – | – | –
